According to the supplement of paper PMC9694430:
Several values for one entry are separate records, joined by “and”; a condition that tells them apart may be missing. Identical values can stand only once.

Assays:
Test in all cases: thermal shift delta Tm vs DMSO control; higher = stronger stabilization (binding)
Conditions in all cases: 12.5 µM; protein concentration 2 µM
[1] = system: LOC_OS01G57100-cb003
In short: (§1)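 Compounds dissolved in DMSO were added to purified rice kinase domain constructs, which had been expressed in E. coli, for differential scanning fluorimetry. Each well held 19.5 μl of 2 μM kinase in 100 mM potassium phosphate pH 7.5, 150 mM NaCl, 10% glycerol and 5 × SYPRO Orange. Fluorescence was followed from 25°C to 95°C at a rate of 0.05°C/s. Shifts in Boltzmann-fitted melting temperature are triplicate means relative to DMSO-only protein.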

[2] = system: LOC_OS01G60330-cb001
In short: as §1

[3] = system: LOC_OS01G60700-cb002
In short: as §1

[4] = system: LOC_OS01G63280-cb003
In short: as §1

[5] = system: LOC_OS01G67340-cb003
In short: as §1

[6] = system: LOC_OS01G70970-cb002
In short: as §1

[7] = system: LOC_OS02G07810-cb001
In short: as §1

[8] = system: LOC_OS02G08530-cb003
In short: as §1

[9] = system: LOC_OS02G14120-cb001
In short: as §1

[10] = system: LOC_OS02G17970-cb001
In short: as §1

SMILES | thermal shift delta Tm [1] | thermal shift delta Tm [2] | thermal shift delta Tm [3] | thermal shift delta Tm [4] | thermal shift delta Tm [5] | thermal shift delta Tm [6] | thermal shift delta Tm [7] | thermal shift delta Tm [8] | thermal shift delta Tm [9] | thermal shift delta Tm [10]
FC(F)c1nc2ccccc2n1-c1nc(N2CCOCC2)nc(N2CCOCC2)n1 | 0.81 °C | 1.34 °C | 1.13 °C | 0.27 °C | -0.18 °C | 0.47 °C | 0.59 °C | 0.83 °C | 0.41 °C | 0.88 °C
CNC(=O)c1ccccc1Nc1cc(Nc2ccc(N3CCOCC3)cc2OC)ncc1C(F)(F)F | 2.14 °C | 0.41 °C | 1.89 °C | 0.52 °C | 3.13 °C | 10.3 °C | 0.91 °C | 3.96 °C | 9.46 °C | 2.18 °C
C[C@@H](N)c1ccc(C(=O)Nc2ccnc3[nH]ccc23)cc1 | 0.44 °C | 1.35 °C | 0.79 °C | 0.61 °C | 0.47 °C | 0.39 °C | 0.79 °C | 0.76 °C | 4 °C | 1.28 °C
COc1ccc(F)c(F)c1C(=O)c1cnc(NC2CCN(S(C)(=O)=O)CC2)nc1N | 0.71 °C | 0.06 °C | 0.31 °C | -0.18 °C | 1.43 °C | 0.03 °C | 0.5 °C | 0.57 °C | -0.08 °C | -0.09 °C
CCn1c(-c2nonc2N)nc2cnc(Oc3cccc(NC(=O)c4ccc(OCCN5CCOCC5)cc4)c3)cc21 | 0.1 °C | 1.01 °C | 1.61 °C | 0.37 °C | 1.07 °C | 0.14 °C | 0.95 °C | 1.19 °C | -0.13 °C | 1.79 °C
O=C(Nc1ccccc1C(=O)NC1CCCCNC1=O)c1cc2ccccc2s1 (stereo not given) | 1.14 °C | 1.02 °C | 0.65 °C | -0.03 °C | 0.41 °C | 0.19 °C | 0.51 °C | 0.19 °C | 0.18 °C | 0.88 °C
Cn1cc(-c2ccc3c(c2)CCN3C(=O)Cc2cccc(C(F)(F)F)c2)c2c(N)ncnc21 | 1.46 °C | -0.42 °C | 0.15 °C | 9.43 °C | 3.52 °C | 0.54 °C | 0.74 °C | 1.06 °C | 3.86 °C | 0.57 °C
CCS(=O)(=O)N1CCN(c2ccc(Nc3ncc(C(N)=O)c(NC4CC4)n3)cc2)CC1 | 0.76 °C | 9.63 °C | 1.4 °C | 1.68 °C | 3.04 °C | 7.22 °C | 0.35 °C | 3.19 °C | 5.36 °C | 1.18 °C
C[C@H]1CNC(=O)c2cnn3ccc(nc23)N[C@H](C)c2cc(F)ccc2O1 | 0.38 °C | -0.02 °C | -0.09 °C | 2 °C | 1.17 °C | 0.74 °C | -0.67 °C | 2.82 °C | 10.7 °C | -0.27 °C
O=C(Nc1c[nH]nc1-c1nc2ccc(CN3CCOCC3)cc2[nH]1)NC1CC1 | 0.91 °C | 11.9 °C | 1.09 °C | 5.34 °C | 1.94 °C | 7.9 °C | 0.64 °C | 3.3 °C | 11.9 °C | 0.14 °C
Cc1ccc(NC(=O)Nc2cc(C(F)(F)F)ccc2F)cc1Nc1ccc2c(c1)NC(=O)/C2=C\c1ccc[nH]1 | 2.33 °C | 1.66 °C | 0.91 °C | 2.05 °C | 1.55 °C | 1.83 °C | 3.74 °C | -2.7 °C | 0.57 °C | 1.85 °C
CNC(=O)c1cc(Oc2ccc(NC(=O)Nc3cc(C(C)(C)C)nn3-c3ccc4ncccc4c3)c(F)c2)ccn1 [Rebastinib (DCC-2036)] | 2.72 °C | 1.36 °C | 0.84 °C | 11.5 °C | 0.32 °C | 3.62 °C | 1.36 °C | 2.28 °C | 8.15 °C | 1.32 °C
Cc1cc(N2CCOCC2)cc2[nH]c(-c3c(NC[C@@H](O)c4cccc(Cl)c4)cc[nH]c3=O)nc12 | 1.15 °C | 6.82 °C | -0.31 °C | 1.68 °C | 1.08 °C | 1.82 °C | 0.46 °C | 4.03 °C | 1.99 °C | 0.82 °C
CCN1/C(=C/C(C)=O)Sc2ccc(OC)cc21 | 1.85 °C | 1.16 °C | 0.54 °C | 0.05 °C | 0.66 °C | 0.38 °C | 0.47 °C | 0.41 °C | 0.43 °C | 0.27 °C
CN1CCC(Nc2nc(Nc3ccc(Oc4ccccc4)cc3)c3c(=O)[nH]cc(Br)c3n2)CC1 | 1.9 °C | 3.13 °C | 1.69 °C | 0.86 °C | 1.7 °C | 3.58 °C | 0.79 °C | 3.25 °C | 3.98 °C | 0.52 °C
CN1CC(O)C2=C/C(=N/NC(N)=O)C(=O)C=C21 (stereo not given) [Carbazochrome] | -0.08 °C | 0.07 °C | 0.11 °C | -0.22 °C | -0.39 °C | 0.31 °C | -0.8 °C | 0.45 °C | 0.37 °C | -0.48 °C
CC(C)(C)c1ccc(S(=O)(=O)/C=C/C#N)cc1 | 3.12 °C | -0.21 °C | 1.42 °C | -3.74 °C | 0.12 °C | -4.09 °C | 0.63 °C | 1.02 °C | -0.46 °C | 5.71 °C
CN(c1ncccc1CNc1nc(Nc2ccc3c(c2)CC(=O)N3)ncc1C(F)(F)F)S(C)(=O)=O | 1.74 °C and 1.7 °C | 2.27 °C and 2.55 °C | 0.88 °C and 1.26 °C | 2.29 °C and 3.24 °C | 1.9 °C and 2.14 °C | 6.41 °C and 7.59 °C | 0.34 °C and 0.67 °C | 1.99 °C and 2.23 °C | 4.47 °C and 5.67 °C | 0.58 °C and 1.27 °C
O=C(/C=C/c1ccc(O)c(O)c1)c1ccc(O)cc1O [Butein] | 4.85 °C | 7.74 °C | 1.12 °C | 17.7 °C | 7.74 °C | 2.95 °C | 1.6 °C | 1.81 °C | 4.14 °C | 3.5 °C
O=C(Nc1nc2cccc(-c3ccc(CN4CCS(=O)(=O)CC4)cc3)n2n1)C1CC1 [Filgotinib (GLPG0634)] | 1.32 °C | 2.66 °C | 0.53 °C | 0.12 °C | 0.43 °C | 0.37 °C | 0.52 °C | 0.93 °C | 2.91 °C | 0.47 °C
